Bioassay records as filed in PubChem.
E coli growth-1 = blocks Escherichia coli growth; OD600, 23 h; stronger effect = lower value; OD600 absorbance (test concentration not listed); 0.21% of 330,000 active;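 active means OD600 absorbance below the run mean of sample wells minus 3.6 SD, in any replicate, cut at about 0.56 in these data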
E coli growth-2 = counter-screen for AddAB inhibitors: E. coli growth inhibition | 0.27% of 330,000 active | E. coli V3065 growth, OD600 absorbance, 18 h | inhibition, % at 11.9 µM;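 active means inhibition above the campaign's mean inhibition across all tested compounds plus 3 SD, cut at about 9.9% in these data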;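 further: uninfected addAB+ strain grown without phage in ampicillin broth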
Tat export inh = E. coli Tat transport inhibition; E. coli MC4100 TorA-mCherry Tat export, fluorescence; inhibition, % at 10 µM; 0.036% of 340,000 active; AID 488895;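 active means mean replicate inhibition at least 50% and at least half of replicates individually reaching 50%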;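 further: exported cargo escapes ClpAP degradation while cytoplasmic cargo is degraded and loses fluorescence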
phage Ecoli inh = E. coli growth loss with phage present; growth absorbance; inhibition, % at 11.9 µM; 0.26% of 360,000 active; AID 651602; in the data active means inhibition above about 11%
AddAB inh = less growth of phage-infected E. coli with AddAB | inhibition, % at 11.9 µM | 0.29% of 330,000 active | E. coli expressing H. pylori AddAB, absorbance growth | AID 435030; in the data active means inhibition above about 12%
AddAB conf = growth loss of T4-infected E. coli expressing H. pylori AddAB, confirmed; shares compounds with AddAB inh; 64% of 880 active; AID 488942; inhibition, % at 11.9 µM; E. coli V3065 expressing H. pylori AddAB, T4 phage, OD; T4 phage with gene 2 nonsense mutations;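 active means mean inhibition above a set limit taken from the earlier primary screen, cut at about 13% in these data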;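 further: higher means less bacterial growth since AddAB block lets phage replicate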
RecBCD counter = reduces growth of phage-infected RecBCD+ E. coli, AddAB inhibitor counter-screen. shares compounds with AddAB inh. E. coli V66 + mutant T4 phage, OD growth. inhibition, % at 11.9 µM. 73% of 880 active;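 active means mean inhibition above the mean of solvent-only control wells plus 3 SD, cut at about 4% in these data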;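 further: optical density read after an 18 h incubation at 37 °C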
bact viab count = counter-screen: bacterial growth inhibition. shares compounds with AddAB inh. bacterial viability, absorbance (AddAB counterscreen). inhibition, % at 11.9 µM. 35% of 880 active; in the data active means inhibition above about 25%
RecBCD conf = confirmation: growth loss of phage-infected RecBCD+ E. coli (RecBCD inhibitor screen) | shares compounds with phage Ecoli inh | E. coli V66 + T4 2- phage, growth OD | inhibition, % at 11.9 µM | 45% of 890 active | AID 651982;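 active means mean inhibition over triplicates exceeding the hit threshold derived in the original primary screen, cut at about 11% in these data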
Ecoli viability = bacterial viability inhibition counter-screen for RecBCD | shares compounds with phage Ecoli inh | E. coli viability, absorbance (OD) growth | inhibition, % at 11.9 µM | 29% of 890 active | AID 651983; in the data active means inhibition above about 20%;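 further: E. coli strain V66 grown with compound alone and no phage infection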
AddAB counter = growth loss of phage-infected AddAB E. coli, RecBCD counter-screen; inhibition, % at 11.9 µM; shares compounds with phage Ecoli inh; E. coli expressing H. pylori AddAB + T4 phage, OD growth; gene 2 mutant T4, recBCD-deleted host; 45% of 890 active; AID 651984;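 active means mean inhibition above the solvent-only control wells' mean plus 3 SD, cut at about 22% in these data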;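 further: higher means less bacterial growth from phage killing when AddAB is blocked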
Of the large screens only hits and unclear results are named; the others gave an inactive call (follow-up assays come after a bar, where shown). A selection: hits, their analogues and other compounds. The true share with any hit is near 0.5%.

O=C(c1ccc(N2CCCCC2)c([N+](=O)[O-])c1)N1CCC2(CC1)OCCO2	E coli growth-1 0.524
Cc1[nH]c2ccc(OC(F)(F)F)cc2c1CCNCc1ccc(Cl)cc1	E coli growth-1 0.502 (no result: E coli growth-2, AddAB inh)
O=[N+]([O-])c1c(Cl)c(Cl)c(Cl)c(Cl)c1Cl	none (no result: E coli growth-1, E coli growth-2, AddAB inh)
CN(C)c1ccc(/C=C/c2cc[n+](C)c3ccccc23)cc1	none (no result: E coli growth-1, E coli growth-2, AddAB inh)
COC1CC(OC2OC(CO)C(O)C(O)C2O)C(=CC#N)C(O)C1OC (configuration not stated)	none (no result: E coli growth-2, Tat export inh, phage Ecoli inh, AddAB inh)
C[C@@H]1CC[C@H]2[C@@H](C)C(=O)O[C@@H]3O[C@@]4(C)CC[C@@H]1[C@]32OO4	E coli growth-1 0.446
CCC(C)NC(=O)CCC(=O)OC1O[C@H]2OC3(C)CC[C@H]4[C@H](C)CCC(C1C)C24OO3 (some centres not stated)	E coli growth-1 0.499 (no result: E coli growth-2, AddAB inh)
COc1cc(CNCCc2ccc3c(c2)OCO3)ccc1O	none
NC(N)=NN=Cc1ccc(N2CCOCC2)cc1	none (no result: E coli growth-2, Tat export inh, phage Ecoli inh, AddAB inh)
COC(=O)C1=C(c2ccc(OCc3ccccc3)cc2)CC2CCC1N2C(=O)NCc1cccc(C(F)(F)F)c1 (configuration not stated)	none (no result: E coli growth-2, Tat export inh, phage Ecoli inh, AddAB inh)
Cc1cc(O)c2c(c1)C(=O)C13C(=C2O)C(=O)[C@H]2[C@@H](O)[C@@H]1[C@H]1[C@H](O)[C@@H]3C(=O)C3=C(O)c4c(O)cc(C)cc4C(=O)C312 (some centres not stated)	E coli growth-1 0.067, E coli growth-2 76.4, Tat export inh 129.7, AddAB inh 60.1 (no result: phage Ecoli inh) | AddAB conf 36.1 | RecBCD counter 31.8 | bact viab count 42.6
Oc1c(Cl)c(Cl)c(Cl)c(Cl)c1Cl	E coli growth-2 11.3, phage Ecoli inh 12.0, AddAB inh 13.2 | AddAB conf inactive | RecBCD counter 16.6 | bact viab count inactive
Nc1nonc1C(=O)N/N=C/c1ccc([N+](=O)[O-])o1	phage Ecoli inh 18.4, AddAB inh 16.6 (no result: E coli growth-1) | AddAB conf 98.5 | RecBCD counter 6.7 | bact viab count inactive | RecBCD conf inactive | Ecoli viability inactive | AddAB counter 61.1
CC1=C[C@@H](C)CC=C[C@H]2[C@@H]3O[C@]3(C)[C@@H](C)[C@H]3[C@H](Cc4c[nH]c5ccccc45)NC(=O)[C@]32C(=O)C=CC(=O)[C@@H]1O	none (no result: E coli growth-2, Tat export inh, phage Ecoli inh, AddAB inh)
CCC(C)C(NC(=O)CCCNC(=O)CCC(=O)OC1O[C@H]2OC3(C)CC[C@H]4[C@H](C)CCC(C1C)C24OO3)C(=O)O (some centres not stated)	none (no result: E coli growth-1)
COc1ccc2c(c1)C(=Cc1cnc[nH]1)C(=O)N2	none (no result: E coli growth-2, Tat export inh, phage Ecoli inh, AddAB inh)
COc1ccc(N2C(=O)NC(=O)/C(=C\c3ccc([N+](=O)[O-])s3)C2=O)cc1	E coli growth-1 0.474
Nc1cc(Cl)c2nonc2c1[N+](=O)[O-]	E coli growth-1 0.437
O=C1C=CC(=O)C2C1C1(Cl)C(Cl)=C(Cl)C2(Cl)C1(Cl)Cl (configuration not stated)	E coli growth-1 0.512 (no result: E coli growth-2, AddAB inh)
CCCCCCCCC(=O)NCc1ccc(O)c(OC)c1	E coli growth-2 99.8, AddAB inh 98.3 | AddAB conf inactive | RecBCD counter inactive | bact viab count inactive
CN(C)c1ccc(C=Cc2cc[n+](C)c3ccccc23)cc1	E coli growth-1 0.388 (no result: E coli growth-2, Tat export inh, phage Ecoli inh, AddAB inh)
Oc1ccc(Cl)c(Cl)c1Cl	E coli growth-1 0.521
COC(=O)C1=C(c2cccc(OC)c2OC)CC2CCC1N2C(=O)NCCO (configuration not stated)	none (no result: E coli growth-2, Tat export inh, phage Ecoli inh, AddAB inh)
C[C@@H]1O[C@@H](O[C@H]2C[C@@H](O)[C@]3(CO)[C@H]4[C@H](O)C[C@]5(C)[C@@H](C6COC(=O)C6)CC[C@]5(O)[C@@H]4CC[C@]3(O)C2)[C@H](O)[C@H](O)[C@H]1O (some centres not stated)	E coli growth-2 95.7, AddAB inh 98.3 (no result: E coli growth-1) | AddAB conf inactive | RecBCD counter inactive | bact viab count inactive
c1ccc2c(c1)[IH]c1ccccc1-2	phage Ecoli inh 100.8 (no result: E coli growth-1, E coli growth-2, AddAB inh)
COC(=O)C1=C(c2ccc(OC(F)(F)F)cc2)CC2CCC1N2C(=O)NCCOc1ccccc1 (configuration not stated)	none (no result: E coli growth-2, Tat export inh, phage Ecoli inh, AddAB inh)
COC(=O)C1=C(c2ccccc2)CC2CCC1N2C(=O)NC(C)C (configuration not stated)	none (no result: E coli growth-2, Tat export inh, phage Ecoli inh, AddAB inh)
CCOC(=O)c1cc(C)sc1N=CC1C(=O)NC(=S)NC1=O	none (no result: E coli growth-2, Tat export inh, phage Ecoli inh, AddAB inh)
CCN1/C(=C\C=C\C2=[N+](CC)c3ccccc3C2(C)C)C(C)(C)c2ccccc21	E coli growth-1 0.525, E coli growth-2 30.5, AddAB inh 35.4 (no result: phage Ecoli inh) | AddAB conf 51.0 | RecBCD counter 23.4 | bact viab count 45.6
Cc1nn(Cc2ccccc2)c(C)c1C(=O)NCc1ccccc1	Tat export inh 54.6
C[C@]12CCC(O)CC1CCC1C2CC[C@]2(C)C(C3=CC(=O)OC3)C(O)C[C@]12O (some centres not stated)	none (no result: E coli growth-2, Tat export inh, phage Ecoli inh, AddAB inh)
C[CH2][Hg][S]c1ccccc1C(=O)O	E coli growth-1 0.0605, E coli growth-2 101.0, phage Ecoli inh active, AddAB inh active | AddAB conf active | RecBCD counter active | bact viab count 98.4 | RecBCD conf active | Ecoli viability 105.5 | AddAB counter active
COC(=O)C1=C(c2ccc(C(C)=O)cc2)CC2CCC1N2C(=O)NCCCOC(C)C (configuration not stated)	none (no result: E coli growth-2, Tat export inh, phage Ecoli inh, AddAB inh)
Cc1ccc(-c2nc(N3CCOCC3)s[n+]2-c2ccccc2)cc1	E coli growth-1 0.509
CC1CCCN(c2ccc(C(=O)N3CCC4(CC3)OCCO4)cc2[N+](=O)[O-])C1 (configuration not stated)	none (no result: E coli growth-1)
COC(=O)C1=C(c2c(C)noc2C)CC2CCC1N2C(=O)N1CCC(O)(c2ccc(Cl)cc2)CC1 (configuration not stated)	none (no result: E coli growth-2, Tat export inh, phage Ecoli inh, AddAB inh)
N/C(=N\[N+](=O)[O-])N/N=C/c1ccc(O)cc1	none (no result: E coli growth-1)
Cc1cc(O)ccc1Cl	none (no result: E coli growth-1, E coli growth-2, Tat export inh, AddAB inh)
N#Cc1c(N=CC2C(=O)NC(=S)NC2=O)sc2c1CCCC2	none (no result: E coli growth-2, Tat export inh, phage Ecoli inh, AddAB inh)
